Consider 63 compounds from PubChem BioAssay AID1835 (Johns Hopkins Ion Channel Center, 2009).

Structures are written as SMILES. The campaign covered roughly 2,400 compounds. About 750 (31%) were called active. The list shows a part of the results. Values without a mark were called inactive.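 The calls were made as follows: active = median signal gain over dofetilide-blocked control wells reaching their mean plus 3 SD, so readout 1 at least 0; inactive = the rest.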

For this experiment, the target named is Voltage-gated inwardly rectifying potassium channel KCNH2 (Homo sapiens) (UniProt Q12809). Description: modulators restoring hERG flux under dofetilide – cell-based, thallium flux, duplicate retest, dofetilide IC70, confirmation (AID 1835). Particulars: hERG cell line, FluxOR thallium flux, dofetilide-blocked; at 10 µM; active compounds read high.
Voltage-gated inwardly rectifying potassium channel KCNH2 (Homo sapiens), sequence (Q12809 whole entry, looked up): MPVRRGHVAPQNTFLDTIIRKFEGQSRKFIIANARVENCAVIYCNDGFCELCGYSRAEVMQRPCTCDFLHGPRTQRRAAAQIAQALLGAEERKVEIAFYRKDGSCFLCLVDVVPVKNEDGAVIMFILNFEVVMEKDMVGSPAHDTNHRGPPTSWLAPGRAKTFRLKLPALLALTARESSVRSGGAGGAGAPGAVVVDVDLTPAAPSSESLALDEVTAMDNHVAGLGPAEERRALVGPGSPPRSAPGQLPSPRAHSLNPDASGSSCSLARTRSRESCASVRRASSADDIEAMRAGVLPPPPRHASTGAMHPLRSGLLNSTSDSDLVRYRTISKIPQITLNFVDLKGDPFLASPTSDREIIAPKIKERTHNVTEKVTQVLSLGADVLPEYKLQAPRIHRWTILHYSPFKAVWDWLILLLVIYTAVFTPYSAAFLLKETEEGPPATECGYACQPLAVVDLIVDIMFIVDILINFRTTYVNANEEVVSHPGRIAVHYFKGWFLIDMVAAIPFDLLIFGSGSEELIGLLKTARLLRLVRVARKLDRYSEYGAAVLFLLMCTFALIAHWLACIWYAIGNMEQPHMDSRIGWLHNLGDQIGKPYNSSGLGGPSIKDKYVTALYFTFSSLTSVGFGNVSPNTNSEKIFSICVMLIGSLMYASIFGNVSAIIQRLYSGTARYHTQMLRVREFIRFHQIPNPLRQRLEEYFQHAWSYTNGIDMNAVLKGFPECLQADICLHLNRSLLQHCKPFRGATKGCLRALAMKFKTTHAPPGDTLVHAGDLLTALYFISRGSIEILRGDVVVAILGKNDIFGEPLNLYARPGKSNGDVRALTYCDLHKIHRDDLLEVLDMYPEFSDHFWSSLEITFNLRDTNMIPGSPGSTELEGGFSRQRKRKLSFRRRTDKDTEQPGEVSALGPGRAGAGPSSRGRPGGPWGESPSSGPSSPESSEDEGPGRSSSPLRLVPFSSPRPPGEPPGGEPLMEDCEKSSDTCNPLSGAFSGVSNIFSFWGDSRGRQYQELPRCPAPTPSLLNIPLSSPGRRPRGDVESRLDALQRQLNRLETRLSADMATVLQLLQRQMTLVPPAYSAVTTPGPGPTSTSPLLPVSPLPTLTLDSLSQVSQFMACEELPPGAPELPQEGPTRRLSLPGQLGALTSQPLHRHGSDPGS
Take `CCc1ccc(NC(=O)C(=O)NNC(=O)c2ccc(OC)cc2)cc1`: the activity increase over dofetilide control, less the hit threshold is 87% (active). Regarding `O=C(CN1CCN(c2ccc(Cl)cc2)CC1)Nc1ccc(F)cc1`, the activity increase over dofetilide control, less the hit threshold is -15%. Turning to `COC(=O)c1sccc1NC(=O)CSc1ccccc1NS(=O)(=O)c1cc(Cl)ccc1Cl`, the activity increase over dofetilide control, less the hit threshold is -3%. As to `Cc1cccc(NC(=O)CN2C(=O)S/C(=C\c3ccc(-c4cccc(C(=O)O)c4C)o3)C2=O)c1`, the activity increase over dofetilide control, less the hit threshold is 71% (active). Next, `CCc1noc(C)c1C(=O)N1CCCC(N2CCN(c3ccccc3F)CC2)C1` (stereo not drawn): -1%. Consider `CCC1CCCCN1C(=S)NC(=O)c1cccs1` (stereo not drawn), for which the activity increase over dofetilide control, less the hit threshold is 4% (active). For the compound `CN(C)c1ccc(C(CNS(=O)(=O)c2ccc([N+](=O)[O-])cc2)N2CCCC2)cc1` (stereo not drawn), the activity increase over dofetilide control, less the hit threshold was -24%. As for `CNC(=O)c1[nH]cnc1C(=O)Nc1ccccn1`, the activity increase over dofetilide control, less the hit threshold is -18%.

For `O=C(COc1ccccc1)Nc1nnc(-c2ccc(Cl)s2)o1`, the activity increase over dofetilide control, less the hit threshold was -9%. `Cc1ccc(CC23CN4CCN(CC(C4)C2O)C3)c(C)c1` (stereo not drawn): the activity increase over dofetilide control, less the hit threshold was -14%. On to `O=C(O)c1cc(-c2cccc([N+](=O)[O-])c2)n[nH]1`, for which the activity increase over dofetilide control, less the hit threshold was -14%. For `CC(C)(C)c1ccc(Cn2nc(CC(=O)O)c3ccccc3c2=O)cc1`, the activity increase over dofetilide control, less the hit threshold was -9%.

Regarding `Cc1onc(-c2ccccc2)c1C(=O)NC(=S)Nc1sc2c(c1C#N)CCCC2`, the activity increase over dofetilide control, less the hit threshold is -3%. Turning to `S=c1[nH]c(-c2ccc(Cl)cc2)cs1`, the activity increase over dofetilide control, less the hit threshold was 136% (active). As to `CCSc1nc2c(c(=O)[nH]1)C(c1ccc(C)cc1)C1=C(CCCC1=O)N2` (stereo not drawn), the activity increase over dofetilide control, less the hit threshold was -7%.

Consider `Nc1nc(O)c(N=Nc2ccc(S(N)(=O)=O)cc2)c(=O)[nH]1`, for which the activity increase over dofetilide control, less the hit threshold is 6% (active). Next, `O=C(Nc1ccccc1)O/N=C/c1ccncc1`: -7%. For `CCC(C)NC(=O)c1c(-c2cc(Cl)c(OC)c(Cl)c2)noc1C` (stereo not drawn), the activity increase over dofetilide control, less the hit threshold was -16%. As for `O=C(/C=C/Nc1ccc(F)cc1)c1ccco1`, the figure is -22%; as for `CCOC(=O)CP(=O)(c1ccccc1)c1ccccc1`, -9%. Take `CCc1ccc(OCC(=O)Nc2ncn[nH]2)cc1`: the activity increase over dofetilide control, less the hit threshold is -29%. In the case of `Cn1c(=O)c2c(nc(Cl)n2CC(=O)N2CCCCC2)n(C)c1=O`, the activity increase over dofetilide control, less the hit threshold was -11%. For the compound `O=C(CSc1nc(N2CCCCC2)nc(N2CCCCC2)n1)c1ccccc1`, the activity increase over dofetilide control, less the hit threshold was -16%. As for `Cc1ccc(NC(=O)c2c([N+](=O)[O-])c(C(C)(C)C)nn2C)cc1`, the activity increase over dofetilide control, less the hit threshold is -1%.

`O=C(NC(=S)Nc1ccc(C(F)(F)F)cc1)c1csnn1`: the activity increase over dofetilide control, less the hit threshold is 60% (active). As to `CC1(C)Cc2c(sc(NC(=O)C(=O)N3CCCC3)c2C#N)CO1`, the activity increase over dofetilide control, less the hit threshold is -2%. Turning to `O=C(O)CCCCn1c(SCc2ccccc2Cl)nc2ccsc2c1=O`, the activity increase over dofetilide control, less the hit threshold is 4% (active). As to `CC(C)(C)c1ccc(C(=O)NC(=S)N2CCCCCC2)cc1`, the activity increase over dofetilide control, less the hit threshold was 16% (active).

With `Cc1ccc(-c2nc(CS(=O)(=O)CC(=O)NCCN3CCOCC3)c(C)o2)cc1`, the activity increase over dofetilide control, less the hit threshold is -13%.

Take `CCn1cc(C(=O)NCCN(C)C)c(=O)c2cc(F)c(N3CCN(C)CC3)cc21`: the activity increase over dofetilide control, less the hit threshold is -17%.

In the case of `CCc1cccc(C)c1NC(=O)Cc1ccsc1`, the activity increase over dofetilide control, less the hit threshold is -12%. As for `CCOc1ccc(NC(=O)C2C(C(=O)O)C3(Cl)C(Cl)=C(Cl)C2(Cl)C3(Cl)Cl)cc1` (stereo not drawn), the figure is -8%; as for `O=C(NC(=S)Nc1ccccc1)c1cc(-c2ccccc2)nc2ccccc12`, 8% (active). Regarding `S=c1nc(SCc2ccccc2)[nH]c2ccccc12`, the activity increase over dofetilide control, less the hit threshold was 100% (active). Take `O=C(/C=C/c1ccccc1)Nc1ccc(S(=O)(=O)N2CCOCC2)cc1`: the activity increase over dofetilide control, less the hit threshold was -10%. Turning to `CCCC(=O)NC(=S)Nc1nc(-c2ccc(OC)cc2)cs1`, the activity increase over dofetilide control, less the hit threshold was -11%. For the compound `COc1cccc(NC(=O)c2nn(-c3ccc(OC)cc3OC)c(=O)c3ccccc23)c1`, the activity increase over dofetilide control, less the hit threshold is -8%.

With `O=C(CCCc1c[nH]c2ccccc12)Nc1ccc(S(=O)(=O)Nc2ncccn2)cc1`, the activity increase over dofetilide control, less the hit threshold is -19%. On to `CNc1nc(N)nc(OC(C(F)(F)F)C(F)(F)F)n1`, for which the activity increase over dofetilide control, less the hit threshold was -24%. For `CCOC(=O)c1c(-c2ccc(C)o2)csc1NC(=S)NC(=O)N(C)C`, the activity increase over dofetilide control, less the hit threshold was 21% (active). As for `C=CCN(CC=C)C(=S)NC(=O)/C=C/c1ccc(OC)cc1`, the figure is 1% (active); as for `Cc1nnc2c(SC(C)C)nc3ccccc3n12`, -19%.

For `CCOC(=O)N1CCN(C(=O)COC(=O)c2cc(Cl)c(O)c(Cl)c2)CC1`, the activity increase over dofetilide control, less the hit threshold is 5% (active). For the compound `S=C(N/N=C/c1ccccc1Cl)Nc1cccc(Cl)c1Cl`, the activity increase over dofetilide control, less the hit threshold was 23% (active). As to `COc1ccc(N2CCN(S(=O)(=O)c3ccc(Br)s3)CC2)cc1`, the activity increase over dofetilide control, less the hit threshold is -14%. As for `COCCOC(=O)C1=C(C)Nc2ncnn2C1c1ccc(F)cc1` (stereo not drawn), the figure is -26%; as for `C=CCn1c(=S)[nH]c2scc(-c3ccc(C)o3)c2c1=O`, 72% (active); as for `Cc1nc(SCC(=O)NCC2CCCO2)c2c3c(sc2n1)CCCC3` (stereo not drawn), 9% (active). As for `Cc1sc2ncnc(SCC(=O)NC(=O)c3cccn3C)c2c1C`, the figure is 2% (active). As for `Cc1cc([N+](=O)[O-])nn1CC(=O)Nc1ccc(Cl)cn1`, the figure is -12%; as for `CC(C)(C)c1csc(NNC(=O)c2ccc(Cl)cc2)n1`, -3%; as for `CCc1ccc(/C=C/C(=O)C2C(=O)c3ccccc3C2=O)cc1`, 49% (active).

`CC(C)OC(=O)c1c(NS(=O)(=O)c2ccccc2)sc2c1CCCC2`: the activity increase over dofetilide control, less the hit threshold is 37% (active). Take `CC(C)(C)NC(=O)C(=O)NNC(=O)c1cccc(Br)c1`: the activity increase over dofetilide control, less the hit threshold was 35% (active). Next, `O=C1CC(N2CCN(c3ccccc3Cl)CC2)C(=O)N1c1ccc(F)cc1` (stereo not drawn): -10%; `COCCNC(=O)C(c1ccncc1)N(C(=O)Cn1nnc2ccccc21)c1ccc(OC)cc1` (stereo not drawn): -9%. Next, `CC(NC(=O)NC1CCCCC1)c1ccc2c(c1)OCO2` (stereo not drawn): 1% (active); `CCCNS(=O)(=O)c1ccc(OCC(=O)Nc2ccc3c(c2)OCCO3)cc1`: -10%; `O=C(NCc1cccnc1)Nc1ccc2c(c1)OCO2`: -19%. Regarding `CCOC(=O)C1C(c2ccccc2)C(C(=O)OCC)C1c1ccccc1` (stereo not drawn), the activity increase over dofetilide control, less the hit threshold is -6%. With `CCN(CC(=O)NCc1ccc(Cl)cc1)C(=O)CCOc1ccc(C)cc1`, the activity increase over dofetilide control, less the hit threshold is -14%. Turning to `Cc1cccc(OCC(=O)NC2CCCc3ccccc32)c1C` (stereo not drawn), the activity increase over dofetilide control, less the hit threshold was -11%. In the case of `COc1ccc(C2CC(c3ccc(Cl)cc3Cl)Nc3nc(N)nn32)cc1OC` (stereo not drawn), the activity increase over dofetilide control, less the hit threshold was -10%.
